# Data from paper PMC5540273 (PLoS ONE, 2017).
# What was measured:
# Details in all cases: concentration: 1 μM, replicates: in singlicate; n = 1
# ASK2 = system: T1, ASK2
# T1 construct: gene MAP3K6
# AURKA = system: AURKA
# AURKB = system: AURKB
# AURKC = system: AURKC
# AXL = system: AXL
# BIKE = system: T2, BIKE
# T2 construct: gene BMP2K
# BLK = system: BLK
# BMPR1A = system: BMPR1A
# BMPR1B = system: BMPR1B
# BMPR2 = system: BMPR2
# BMX = system: BMX
# BRAF = system: BRAF
# BRK = system: T3, BRK
# T3 construct: gene PTK6
# BRSK1 = system: BRSK1
# BRSK2 = system: BRSK2
# BTK = system: BTK
# BUB1 = system: BUB1
# CAMK1B = system: CAMK1B
# CAMK1D = system: CAMK1D
# CAMK1G = system: CAMK1G
# 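Also: KINOMEscan kinase panel screen.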
Structure (SMILES),%Inh (ASK2) [%],%Inh (AURKA) [%],%Inh (AURKB) [%],%Inh (AURKC) [%],%Inh (AXL) [%],%Inh (BIKE) [%],%Inh (BLK) [%],%Inh (BMPR1A) [%],%Inh (BMPR1B) [%],%Inh (BMPR2) [%],%Inh (BMX) [%],%Inh (BRAF) [%],%Inh (BRK) [%],%Inh (BRSK1) [%],%Inh (BRSK2) [%],%Inh (BTK) [%],%Inh (BUB1) [%],%Inh (CAMK1B) [%],%Inh (CAMK1D) [%],%Inh (CAMK1G) [%]
Fc1ccc(-c2ncn(C3CCNCC3)c2-c2ccnc(Oc3ccc(-c4ccccc4)cc3)n2)cc1 [SB-245391],12,53,39,0,18,0,20,18,2,46,0,23,7,14,16,57,20,4,30,4
Cl.Cl.NCC(C(=O)Nc1cc(Br)c(-c2ccnc3[nH]ccc23)s1)c1ccccc1 (stereo not shown) [GSK1269851],26,81,9,53,57,99.8,0,78,0,30,12,1,7,6,0,0,59,24,0,0
COc1ccc(CNC(=O)NC2CCN(c3ccnc(Nc4ccc(F)cc4)n3)CC2)cc1 [GSK1379788],0,34,26,5,0,0,3,0,0,5,3,0,0,0,0,0,56,7,15,0
Nc1ncc(-c2ccc3nccc(-c4ccncc4)c3c2)cc1S(=O)(=O)N1CCOCC1 [GSK1627798],0,0,0,6,36,24,100,0,0,0,16,15,8,0,0,0,12,0,36,16
Cc1ccc(C(=O)N2CC[C@@H](O)C2)cc1-n1c(C)cc(OCc2ccc(F)cc2F)c(Br)c1=O,0,0,0,0,0,0,70,0,54,0,0,58,20,0,0,0,0,0,17,0
CCc1ccc(-c2ccc3c(c2)-c2c(cnn2C)S(=O)(=O)N3C)cc1,0,14,0,35,8,0,0,0,0,0,0,0,1,19,0,3,15,0,0,5
O=C(Nc1ccccc1F)NC1CCN(c2ccnc(Nc3ccc(F)cc3)n2)CC1 [GSK1379800],17,15,0,54,15,39,0,8,0,12,3,0,0,0,0,0,63,36,5,0
CNC(=O)c1ccccc1Nc1nc(Nc2ccc(N3CCOCC3)cc2)ncc1Cl.Cl [GSK1576028],16,100,99.9,100,100,100,99.7,28,100,53,91.4,72,94.6,78,92.4,96.9,96.7,39,54,30
CC(=O)N1CCN(c2ccc(Nc3nccc(-c4sc(C(C)C)nc4-c4cccc(NS(=O)(=O)c5cccc(Cl)c5)c4)n3)cn2)CC1 [GSK1660437],2,0,0,10,68,24,91.4,0,97.1,0,56,99.3,91.8,0,2,36,91,0,12,0
O=C(Nc1cccc(-c2nn3ccccc3c2-c2ccnc(Nc3cccc(F)c3)n2)c1)c1c(F)ccc(F)c1Cl [GSK357952],6,0,7,66,19,25,97.2,0,0,0,63,36,69,5,0,42,29,21,12,0
Cc1occc1-c1ncc(OC[C@@H](N)Cc2c[nH]c3ccccc23)cc1-c1ccc2[nH]nc(C)c2c1.O=C(O)C(F)(F)F [GSK682037],7,0,0,53,35,90.5,19,0,0,0,22,0,7,0,0,0,23,29,82,27
COCCOCCOc1cc2ncc3c4ccc(C#N)cc4[nH]c3c2cc1OC,0,51,83,62,44,100,21,0,0,0,35,0,18,0,12,0,96.7,14,25,1
Cc1ccc(S(=O)(=O)Nc2ccc(Nc3nccc(Nc4cccc5[nH]ncc45)n3)cc2)cc1 [GSK581271],0,99.8,37,52,0,65,0,0,0,4,5,6,34,5,0,0,44,7,8,0
COc1cc(Nc2nccc(-c3c(-c4cccc(NC(=O)c5c(F)cccc5F)c4)nn4ncccc34)n2)cc(OC)c1OC [GSK327238],8,99.1,92.5,70,91.3,7,99.6,3,0,0,91.4,96,97.6,0,40,94,54,0,13,3
O=C(NC1CCN(c2ccnc(Nc3ccc(F)cc3)n2)C1)c1cc2ccccc2s1 (stereo not shown) [GSK1379716],9,4,24,53,19,26,62,0,0,0,22,0,25,18,9,0,64,9,17,0
Cc1ccc(C)c(NC(=O)NC2CCN(c3ccnc(Nc4ccc(F)cc4)n3)C2)c1 (stereo not shown) [GSK1379720],0,0,48,76,0,23,24,0,0,21,0,0,21,0,0,0,49,0,6,11
CC(=O)Nc1nc2cnc(Nc3cc(NC(=O)c4cccc(C5(C#N)CC5)c4Cl)ccc3C)nc2s1,0,0,26,0,0,0,45,0,0,2,1,99.4,30,10,0,0,0,0,30,0
COc1ccc(-c2coc3ccc(-c4nnc(SCc5ccc(OC)c(C(F)(F)F)c5)o4)cc23)cc1,0,21,11,7,11,0,7,20,13,14,29,0,0,0,13,0,0,8,14,3
COc1cccc(-c2ccc3c(NC(=O)C4CC4)n[nH]c3n2)c1 [SB-710903],0,0,35,0,0,0,0,0,35,44,0,0,3,8,3,29,82,11,0,0
Cl.NC(=O)c1cccc(Nc2nccc(Nc3ccc(Oc4c(Cl)cccc4Cl)c(Cl)c3)n2)c1 [GW659009],0,0,17,43,5,56,45,100,0,0,0,6,76,0,0,36,17,0,2,0
